# Data as given in PubChem BioAssay (NCI).
# Compounds without any hit were thinned out: in the full panel of roughly 83,000, 20% have a hit.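 Growth was measured after 48 h exposure to one concentration of compound in 96-well plates. Values under 10 count as active.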 A number with no mark means an inactive call.
# Tested on: SNB-19 CNS
# Assay: NCI-60 one-dose screen, 48 h (100 = growth as untreated, 0 = no growth, -100 = all killed)
# Conditions: 10 µM unless noted
row,Compound,growth [%]
1,Cc1cc2c(c(C)c1Cl)C(=O)/C(=C/c1ccco1)O2,95.2
2,CN(C)CCNc1cc(-c2ccccc2)nc2ccccc12,54.2
3,COc1ccc(CCN2CCC(CN(C)Cc3cnn(-c4ccccc4)c3)CC2)cc1,29.4
4,COc1ccc(/C=C/C(=O)c2c(C)nc3ccccc3c2/C=C/c2ccccc2)cc1O,67.3
5,Nc1n[nH]c2ccc([C@@H]3Nc4ccc5[nH]ncc5c4[C@H]4[C@H]5CCC(C5)[C@H]43)cc12,33.4
6,O=c1c2cc(F)ccc2sc2c(NCCN3CCCC3)nc3ccccc3c12,69.2
7,COc1ccc2sc(N(Cc3cccnc3)C(=O)c3ccc(C#N)cc3)nc2c1,98.6
8,COC(=O)/C(CCC=C(C)C)=C1\[C@@H](OC(C)=O)C[C@@]2(C)[C@H]1C[C@@H](O)[C@H]1[C@@]3(C)CC[C@H](NC(=O)c4cnccn4)[C@@H](C)[C@@H]3CC[C@@]12C,96.5
9,CCOc1ccc(Nc2ccnc3cc(Cl)ccc23)cc1,16
10,O=C(Nc1ccsc1C(=O)NC1CCCCC1)c1ccc(F)cc1,98.8
11,CCn1c(-c2nonc2Nc2ccc(OC)cc2)nc2ccccc21,111
12,COc1ccc(/C=C2\N=C(c3ccccc3)N(c3ccc(-c4nc5ccc(C)cc5s4)cc3)C2=O)cc1,84.3
13,CSc1nc2c(c(=O)[nH]1)N=C1c3ccccc3C(=O)C1C(c1ccccc1)N2 (centres undefined),39.8
14,CC1(C)CC2(C)OC2C2(C1)N=NC(=Nc1ccccc1)O2 (centres undefined),86
